Data from the supplement of paper PMC12350171.
Structures can show the parent of a compound that is named as a salt. Unmarked numbers belong to inactive results.

What was measured:
Details in all cases: 20 µM
[1] = tested on: Salmonella enterica typhimurium; assay: growth AUC normalised to DMSO control (fraction of control); higher = less growth inhibition, active = hit call of the paper
Method in brief: (§1)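 After two anaerobic passages, pathogens were added at a starting OD578 of 0.01 to pre-reduced mGAM plates holding compound at 20 μM with 1% DMSO; hemin and NAD were supplemented for Haemophilus parainfluenzae. Sealed with breathable membranes, plates were read at OD578 hourly for 24 h, in three biological replicates. The trapezoidal rule, applied up to the exponential-to-stationary transition, gave the growth-curve AUC, which was normalised to DMSO controls on the same plate.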

[2] = tested on: Shigella flexneri; assay: as above
Method in brief: as §1

[3] = tested on: Vibrio cholerae; assay: as above
Method in brief: as §1

[4] = tested on: Yersinia pseudotuberculosis; assay: as above
Method in brief: as §1

[5] = tested on: P. vulgatus RND KO; assay: growth AUC normalised to DMSO control (median) (fraction of control); higher = less growth inhibition, active = hit call of the paper
Method in brief: (§2)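 After two overnight anaerobic passages, strains were inoculated at OD578 0.01 into mGAM in 96-well plates containing approved-drug library compounds at 20 μM and 1% DMSO. Growth was followed by reading OD578 hourly for 24 h within an anaerobic incubator. Area under the curve, taken by the trapezoidal rule up to the start of stationary phase, was normalised to same-plate vehicle wells, and the median of three biological replicates is listed.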

[6] = tested on: P. vulgatus WT; assay: as above
Method in brief: as §2

[7] = tested on: S. enterica typhimurium WT; assay: as above
Method in brief: as §2

[8] = tested on: S. enterica typhimurium tolC KO; assay: as above
Method in brief: as §2
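Wherever growth AUC normalised to DMSO control (median) is given: active when median AUC fell below 0.1.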

Compound | growth AUC normalised to DMSO control [1] | growth AUC normalised to DMSO control [2] | growth AUC normalised to DMSO control [3] | growth AUC normalised to DMSO control [4] | growth AUC normalised to DMSO control [5] | growth AUC normalised to DMSO control [6] | growth AUC normalised to DMSO control [7] | growth AUC normalised to DMSO control [8]
CC(=O)c1ccc2c(c1)N(CCCN(C)C)c1ccccc1S2 [Acetopromazine maleate salt] | 1 | 1 | 0.888 | 0.949 | 0.984 | 0.963 | 1 | 0.969
CC(N)C12CC3CC(CC(C3)C1)C2 (stereo not given) [Rimantadine hydrochloride] | 0.99 | 0.987 | 0.985 | 0.869 | 0.978 | 0.983 | 0.996 | 0.989
CCc1cccc2c3c([nH]c12)C(CC)(CC(=O)O)OCC3 (stereo not given) [Etodolac] | 1.01 | 1.06 | 1.06 | 1.02 | 0.99 | 1.01 | 1.02 | 1.02
CC[C@H](c1ccc(O)cc1)[C@@H](CC)c1ccc(O)cc1 [Hexestrol] | 0.998 | 1 | 0.932 | 0.999 | 0.766 | 0.825 | 0.989 | 0.889
CCN(Cc1ccncc1)C(=O)C(CO)c1ccccc1 (stereo not given) [Tropicamide] | 1.01 | 0.987 | 0.995 | 1 | 0.996 | 0.995 | 1.01 | 1
CC(=O)N(CC(C)C(=O)O)c1c(I)cc(I)c(N)c1I (stereo not given) [Iocetamic acid] | 0.985 | 0.948 | 0.939 | 0.99 | 0.984 | 0.974 | 0.989 | 0.988
Clc1ccc(CCC(Cn2ccnc2)Sc2c(Cl)cccc2Cl)cc1 (stereo not given) [Butoconazole nitrate] | 1 | 1.01 | 0.98 | 0.745 | 0.998 | 1 | 1.01 | 0.999
COc1ccc(CN(CCN(C)C)c2ccccn2)cc1 [Pyrilamine maleate] | 0.974 | 0.995 | 0.969 | 1.01 | 0.986 | 0.979 | 0.993 | 0.987
CN(CCCCCCCCCCN(C)C(=O)Oc1cccc([N+](C)(C)C)c1)C(=O)Oc1cccc([N+](C)(C)C)c1 [Demecarium bromide] | 0.99 | 1 | 0.984 | 1.01 | 0.944 | 0.88 | 0.991 | 0.922
Cn1c(=O)c2c(ncn2CC(O)CO)n(C)c1=O (stereo not given) [Diprophylline] | 0.986 | 0.996 | 0.971 | 1 | 1 | 0.989 | 0.991 | 0.998
CC(C)(C)NC[C@H](O)COc1cccc2c1CCCC2=O [(-) Levobunolol hydrochloride] | 0.994 | 0.936 | 0.973 | 0.989 | 0.982 | 0.981 | 0.995 | 0.997
CCCc1cc(=O)[nH]c(=S)[nH]1 [Propylthiouracil] | 0.987 | 0.991 | 1 | 0.993 | 1.02 | 1.05 | 1.01 | 0.996
CCCCC(C)(O)C/C=C/[C@H]1[C@H](O)CC(=O)[C@@H]1CCCCCCC(=O)OC (mixture of isomers) [Misoprostol] | 1.02 | 1.01 | 1.02 | 1.01 | 0.996 | 0.992 | 1.01 | 0.991
CCCCC(CC)CN1CN(CC(CC)CCCC)CC(C)(N)C1 (stereo not given) [Hexetidine] | 1.04 | 1.05 | 1.02 | 1.04 | 1.02 | 1.03 | 1.02 | 0.88
CC(C)c1c(C(=O)Nc2ccccc2)c(-c2ccccc2)c(-c2ccc(F)cc2)n1CC[C@@H](O)C[C@@H](O)CC(=O)O [Atorvastatin] | 1.01 | 1.04 | 1.04 | 1.01 | 1.01 | 1 | 0.993 | 0.994
CCOC(=O)[C@@](C)(N)Cc1ccc(O)c(O)c1 [Methyldopate hydrochloride] | 0.999 | 1.04 | 1.06 | 1.02 | 0.964 | 1.02 | 1.01 | 1.02
Cc1cc(C2CCCCC2)n(O)c(=O)c1 [Ciclopirox ethanolamine] | 1.01 | 0.997 | 0.969 | 0.995 | 1.02 | 0.999 | 1.02 | 0.952
COc1cc(OC)c(C(=O)CCCN2CCCC2)c(OC)c1 [Buflomedil hydrochloride] | 1 | 0.997 | 0.997 | 1.01 | 0.997 | 0.994 | 0.995 | 1
CN(C)/N=N/c1[nH]cnc1C(N)=O [Dacarbazine] | 0.989 | 0.976 | 0.994 | 1 | 1.04 | 1.03 | 0.997 | 1
Cc1cc(C)nc(NS(=O)(=O)c2ccc(N)cc2)n1 [Sulfamethazine sodium salt] | 0.985 | 0.986 | 0.982 | 1.01 | 0.996 | 0.988 | 0.992 | 1.01
CN1CCN(CCCN2c3ccccc3Sc3ccc(C(F)(F)F)cc32)CC1 [Trifluoperazine dihydrochloride] | 1.03 | 1.04 | 1.01 | 1.04 | 0.974 | 0.941 | 1.02 | 0.929
Cc1ccc(-c2cc(C(F)(F)F)nn2-c2ccc(S(N)(=O)=O)cc2)cc1 [Celecoxib] | 1.01 | 1.02 | 0.851 (active) | 1.03 | 0.728 | 0.771 | 1.01 | 0.852
CC[N+](C)(C)c1cccc(O)c1 [Edrophonium chloride] | 1.01 | 1 | 1.02 | 0.964 | 1.02 | 1.02 | 1.01 | 0.992
CC(=O)OCC1=C(C(=O)O)N2C(=O)[C@@H](NC(=O)Cc3cccs3)[C@H]2SC1 [Cephalothin sodium salt] | 0.00459 (active) | 0.025 (active) | 0.0489 (active) | 0.0158 (active) | 0.00752 (active) | 0.0068 (active) | 0.00336 (active) | 0.00338 (active)
Cc1nc2n(c(=O)c1CCN1CCC(c3noc4cc(F)ccc34)CC1)CCCC2 [Risperidone] | 1 | 0.997 | 0.995 | 1 | 1.03 | 1.03 | 0.997 | 0.993
CC(=O)N1CCN(c2ccc(OCC3COC(Cn4ccnc4)(c4ccc(Cl)cc4Cl)O3)cc2)CC1 (stereo not given) [Ketoconazole] | 1.01 | 0.998 | 0.988 | 0.984 | 0.955 | 0.972 | 0.998 | 0.884
O=S(=O)(O)c1cc(O)ccc1O [Ethamsylate diethylammonium salt] | 1 | 0.998 | 0.999 | 1.01 | 0.99 | 0.994 | 1 | 0.999
C[C@@H]1[C@H](O)[C@@H](C)/C=C/C=C/C=C/C=C/C=C/C=C/C=C/[C@H](O[C@@H]2O[C@H](C)[C@@H](O)[C@H](N)[C@@H]2O)C[C@@H]2O[C@](O)(C[C@@H](O)C[C@@H](O)[C@H](O)CC[C@@H](O)C[C@@H](O)CC(=O)O[C@H]1C)C[C@H](O)[C@H]2C(=O)O [Amphotericin B] | 1.02 | 1.1 | 1.05 | 1.02 | 1.04 | 1.1 | 1.01 | 0.988
Cc1cc(=O)oc2cc(O)ccc12 [Hymecromone] | 1.01 | 1 | 0.998 | 0.95 | 1.03 | 1.05 | 0.999 | 1.02
C[C@H](CS)C(=O)N1CCC[C@H]1C(=O)O [Captopril] | 1.01 | 1.03 | 0.995 | 1.01 | 1.01 | 1.06 | 0.991 | 1.01
